High-throughput results from PubChem BioAssay.
Only some compounds are listed: those with a hit (about 9.3% of all), similar ones and a draw of the others.
ELG1 DNA repair: qHTS screen for small molecules that inhibit ELG1-dependent DNA repair in human embryonic kidney (HEK293T) cells expressing luciferase-tagged ELG1 | Potency, µM (top dose mostly 46.1 µM), for the others: top-dose activity change, negative = inhibition, hits mostly inhibitors | AID 504467, 2011 | 2.3% of 330,000 active | HEK293T ELG1-luciferase reporter, luminescence, 16 h; DNA damage induced by 5-fluorouridine; also: % is scaled to controls: 0 for no effect and ±100 for the full control effect; nearly all actives have a fitted effect of over 55% in size
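Reporter activity after DNA damage by 5-fluorouridine is monitored. Compound-treated cells incubate 16 hr at 37 °C, then ONE-Glo is added for 30 min before luminescence reading.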
FLuc modulator: qHTS profiling assay for firefly luciferase inhibitor/activator using purifed enzyme and Km concentrations of substrates (counterscreen for miR-21 project) | Luciferin 4-monooxygenase (Photinus pyralis), P08659 | purified FLuc, Km substrates, luminescence inhibition | Potency, µM (titrated, usually from 57.5 µM), without a hit: at the top dose activity change, negative = inhibition, usual class: inhibitors | 6.9% of 360,000 active;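 also: plate controls were vehicle for no effect and reference inhibitor for full effect; nearly all actives have a fitted effect of over 55% in size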
Target sequence (P08659 whole entry, looked up): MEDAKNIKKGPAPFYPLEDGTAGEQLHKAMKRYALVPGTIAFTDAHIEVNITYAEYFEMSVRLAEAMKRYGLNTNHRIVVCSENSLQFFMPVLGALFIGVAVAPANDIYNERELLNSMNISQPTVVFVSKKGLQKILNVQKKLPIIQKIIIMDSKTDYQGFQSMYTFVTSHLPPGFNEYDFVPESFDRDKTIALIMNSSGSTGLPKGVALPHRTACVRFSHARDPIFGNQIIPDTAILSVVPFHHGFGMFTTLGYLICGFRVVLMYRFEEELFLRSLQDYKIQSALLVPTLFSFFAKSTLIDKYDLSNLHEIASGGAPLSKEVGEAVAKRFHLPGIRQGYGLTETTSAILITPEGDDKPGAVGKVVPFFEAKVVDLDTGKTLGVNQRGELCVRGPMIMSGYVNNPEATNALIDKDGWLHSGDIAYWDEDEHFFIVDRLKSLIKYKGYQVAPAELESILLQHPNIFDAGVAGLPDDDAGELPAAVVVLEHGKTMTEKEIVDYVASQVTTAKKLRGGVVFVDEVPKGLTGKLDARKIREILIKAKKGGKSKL
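Purified P. pyralis luciferase (10nM final) with 10uM D-luciferin and 10uM ATP (Km levels) in 50mM Tris acetate pH 7.5, 10mM Mg acetate, 0.01% Tween-20, 0.05% BSA; qHTS 6-point titration, ~60 µM downward; luminescence read.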
Rab9 prom act: qHTS Assay for Rab9 Promoter Activators; Potency, µM (highest dose often 9.22 µM), inactives show top-dose activation, negative = inhibition, actives largely listed as activators; 2.8% of 320,000 active; AID 485297, 2010; Huh7 Rab9 promoter-luciferase reporter, luminescence, 24 h; also: % of control where 0% means no effect; nearly all actives have a fitted effect of over 60% in size
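Using Huh7 cells stably transfected with Rab9 promoter–luciferase, compounds were incubated 24 h at 37 °C, 5% CO2; luciferase luminescence was read 10 min after reagent addition.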
SMN2 splice enh: qHTS Assay for Enhancers of SMN2 Splice Variant Expression. HEK293 SMN2-luciferase splicing reporter, luminescence, 30-36 h. Potency, µM (series often up to 46.1 µM), without a hit: at the top dose activity change, positive = activation, usual class: activators. 2.8% of 210,000 active. AID 1458, 2008; also: % of control where 0% means no effect; nearly all actives have a fitted effect of over 55% in size
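HEK293 cells carry an SMN2 minigene-luciferase reporter in which exon 7 inclusion puts luciferase in frame. Cells were seeded at 2000 cells/well, attached for 10-12 hours, then exposed to compounds for 30-36 hours at 37C before ONE-Glo luminescence.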
NPC1 prom act: qHTS Assay for NPC1 Promoter Activators; Huh7 NPC1 promoter luciferase reporter, 24 h; Potency, µM (highest dose often 9.22 µM), for the others: at the top dose activation, usual class: activators; 2.4% of 320,000 active; AID 485313, 2010; also: % of control where 0% means no effect; nearly all actives have a fitted effect of over 60% in size
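Luminescence from an NPC1 promoter-driven luciferase reporter in stably transfected Huh7 cells was measured after 24 h compound treatment at 37 °C, followed by 10 min ambient incubation with luciferase detection reagent.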
ELG1 genotoxic: qHTS screen for small molecules that induce genotoxicity in human embryonic kidney (HEK293T) cells expressing luciferase-tagged ELG1 | 1.3% of 330,000 active | HEK293T ELG1-luciferase reporter, luminescence, 16 h | Potency, µM (top dose mostly 46 µM), for the others: top-dose activity change, positive = activation, actives largely listed as activators; also: % of control where 0% means no effect; nearly all actives have a fitted effect of over 60% in size
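Genotoxic stress is detected as increased luminescence from luciferase-tagged ELG1 in HEK293T cells, measured with ONE-Glo after a 16 hr treatment at 37 °C.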
Starred values were filed as active, the others as inactive; ? = inconclusive; . = no result given; [ ] = dose if it differs, or a comment. Calls follow the shape of the dose curve; as a rule, active = well fitted curve in the direction sought with a large enough effect; inconclusive = small, poorly fitted or top-dose-only effect, or another doubt; inactive = no such curve, though single readings can be large; an effect the other way counts as inactive or inconclusive. Potency is read from the fitted curve at half-maximal effect.

SMILES	ELG1 DNA repair	FLuc modulator	Rab9 prom act	SMN2 splice enh	NPC1 prom act	ELG1 genotoxic
C[C@@]12CC[C@H](O)C[C@@H]1CC[C@H]1[C@H]2CC[C@@]2(C)[C@@H](C3=CC(=O)OC3)CC[C@]12O	.	.	.	-94%[20.6 µM]	.	.
COC(=O)[C@@H]1[C@@H](C(=O)OC)C2(c3ccccc3-c3ccccc32)N(c2ccc(Cl)cc2)N1C#N	?	0%	-38%	-113%	-29%	-24%
CCN(CC)C(=O)c1ccc(NC(=O)CSc2nnnn2-c2cc(OC)ccc2OC)cc1	-29%	-1%	6%	-9%	9%	1%
CC(=O)OC1C[C@@]2(C)C(c3ccoc3)C[C@H]3O[C@@]32[C@@]2(C)C(=O)C(O)=C3C(C)(C)C(=O)C=C[C@]3(C)C12 (stereo not given in full)	.	.	.	-95%	.	.
CCCCn1c(=O)c(C(=O)Nc2ccccc2F)c(O)c2ccccc21	10%	0%	4%	.	6%	3%
CN(C)[C@@H]1C(=O)C(C(N)=O)=C(O)[C@]2(O)C(=O)C3=C(O)c4c(O)cccc4[C@@](C)(O)[C@H]3[C@H](O)[C@@H]12	.	.	.	-16%[20.6 µM]	.	.
COc1ccc2c(c1)[C@@]13CCCCC1[C@@H](C2)N(C)CC3 (stereo not given in full)	.	.	.	-9%	.	.
Cc1ccc(-c2nn(Cc3ccccc3)cc2C=O)cc1	?	19µM*	3.5µM*	?	?	14%
COc1ccc(C(=O)C23CN4CN(CN(C4)C2)C3)cc1	-7%	0%	-9%	.	-5%	0%
NC(=O)c1ccc(NC(=O)c2cccn(Cc3ccccc3)c2=O)cc1	.	5%	.	.	.	.
Cc1c(C(=O)N2CCC3(CC2)OCCO3)sc2ncnc(N3CCc4ccccc4C3)c12	21µM*	?	-5%	-52%	-4%	-5%
CC1O[C@@H](OC2CC(O)[C@@]3(CO)C4C(O)C[C@@]5(C)C(C6=CC(=O)OC6)CC[C@]5(O)C4CC[C@]3(O)C2)C(O)C(O)C1O (stereo not given in full)	.	.	.	-104%	.	.
COC(=O)c1ccccc1OP(=O)(c1cccc([N+](=O)[O-])c1)c1cccc([N+](=O)[O-])c1	5%	1%	-5%	.	0%	-1%
O=C(NC1CC1)C1CSC(c2cccnc2)=N1 (stereo not given)	-20%	4%	0%	-8%	1%	1%
C=C(C)[C@H]1C2C(=O)O[C@H]1[C@H]1OC(=O)[C@@]34O[C@@H]3C[C@]2(O)[C@@]14C	.	.	.	2%	.	.
N#CSCC(=O)N1c2ccccc2CCc2ccccc21	?	-13%	-6%	-18%	-2%	-6%
C=CCOc1c(Cl)cc(CNc2ccc3[nH]c(=O)[nH]c3c2)cc1OC	?	5%	-3%	-28%	-8%	-2%
O=C1NC(=O)C(=Cc2cc3c(cc2[N+](=O)[O-])OCO3)C(=O)N1	16%	-23%	1%	3%	0%	0%
CCCCSc1nc2c(cnn2-c2ccccc2)c(=O)n1N	?	6.7µM*	1.8µM*	10µM*	2.8µM*	?
COC1=CC(=O)[C@]2(C=C1OC)OC[C@@H]1Oc3c(ccc4c3C=CC(C)(C)O4)C(=O)[C@@H]12	1.2µM*	.	.	.	.	-12%
Cc1cc(/C=C2\C(=O)NC(=S)N(C)C2=O)c(C)n1C1CCCCC1	?	0.48µM*	-4%	1%	-2%	?
O=c1[nH]c(=S)[nH]c(O)c1N=Nc1ccc(S(=O)(=O)N2CCOCC2)cc1	?	-16%	3%	.	-4%	3%
CCCCCCn1c(O)c(C=NC2CCN(Cc3ccccc3)CC2)c(=O)[nH]c1=O	21µM*	8%	-14%	-60%	-4%	-8%
CCOC(=O)c1c(C)c(P(=S)(N2CCOCC2)N2CCOCC2)n(C)c1C	16µM*	-6%	-4%	-13%	-6%	-1%
O=P(Nc1cccnc1)(Oc1ccccc1)Oc1ccccc1	1%	-3%	0%	4µM*	0%	0%
SMILES	ELG1 DNA repair	FLuc modulator	Rab9 prom act	SMN2 splice enh	NPC1 prom act	ELG1 genotoxic
O=C1NC(=O)N(c2cccc(Br)c2)C(=O)/C1=C/c1ccsc1	24%	17µM*	-7%	.	-2%	0%
CCc1ccc(CN2CCN(Cc3ccc(SC)cc3)CC2)cc1	5.8µM*	1%	-10%	-87%	-6%	-3%
CN(C)c1ccc(-[n+]2c(-c3ccccc3)cc(-c3ccccc3)cc2-c2ccccc2)cc1	4.6µM*	1%	-51%	-83%	-44%	-25%
NC(=O)Nc1ccc(C(=O)OCC(=O)Nc2ccc(Cl)cc2C(=O)c2ccccc2)cc1	21µM*	2%	-2%	-4%	-6%	1%
CC(=Nc1ccccc1N)c1c(O)n(C)c(=O)[nH]c1=O	?	-7%	-3%	.	0%	12%
CN(CC(=O)N1CCc2ccccc21)S(=O)(=O)c1cccs1	?	12µM*	3.5µM*	11µM*	2.8µM*	10µM*
COc1cc(/C=C/c2nc3ccccc3c(=O)n2-c2ccccc2O)ccc1O	?	17µM*	1%	.	1%	11%
CCOc1ccc(-c2cc(C(=O)N3CCN(c4cccc(C(F)(F)F)c4)CC3)c3ccccc3n2)cc1	.	2.4µM*	.	.	.	.
Cc1cc(/C=C2\C(=O)NC(=O)N(C)C2=O)c(C)n1-c1ccc2c(c1)OCO2	1%	1.3µM*	-4%	-15%	-4%	-5%
COc1cc(/C=C/c2nc3ccccc3c(=O)n2-c2cccc(O)c2)ccc1O	?	?	0%	.	-8%	4%
CNC(=O)c1cccn(Cc2ccc(C(F)(F)F)cc2)c1=O	?	0%	14%	-8%	-14%	18µM*
O=C(CCl)c1ccc(Cl)cc1Cl	.	.	.	0%	.	.
COc1ccc(/C=C2/C(=O)NC(=O)N(c3ccc(C)c(C)c3)C2=O)cc1CN1C(=O)c2ccccc2C1=O	17%	-1%	-3%	11%	3%	7%
COC(=O)C[C@]1(C(=O)OC)CN(C#N)N(c2ccc(Cl)cc2)C12c1ccccc1-c1ccccc12	26µM*	2%	-33%	-116%	-39%	-11%
CC(=O)n1cc(C=C2C(=O)NC(=O)NC2=O)c2ccccc21	?	15µM*	1%	.	-3%	1%[9.26 µM]
C/C(=N/OC(=O)N(C)C)c1ncc(C(F)(F)F)cc1N1CCOCC1	14%	1%	21%	-5%	2%	-6%
